Screening results from PubChem BioAssay.
Shown are actives, neighbours in structure and some others; about 2.4% of the full set was active somewhere.
Mcl1-Bid inh = disrupts binding of human Mcl-1 to Bid peptide | Q07820 | TR-FRET Mcl-1/Bid-Dy647 peptide binding, 1536-well | inhibition, % at 21.7 µM | actives 0.97% (n = 220,000) | AID 1021;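 active = compounds that cut the binding signal by more than half at the single screening dose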;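 also: His-tagged Mcl-1 with europium anti-His antibody binding Bid BH3 peptide; 0% = Mcl-1 plus peptide wells and 100% = peptide-only wells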
L929 necroptosis = blocks zVAD induced death of L929 cells; actives 0.38% (n = 220,000); L929 zVAD necroptosis rescue, ATP luminescence, 24 h; with zVAD 60 µM; viability rescue, % at 10 µM;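 active = activation, scaled between plate controls, above about 75%, limit read from the data; inactive = activation under that limit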;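 also: 0% = zVAD with DMSO and 100% = DMSO alone without zVAD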
Mcl1 Noxa PPI = Mcl-1/Noxa interaction inhibition. AID 1022. inhibition, % at 21.7 µM. TR-FRET Mcl-1/Noxa peptide binding, 2 h. actives 1.5% (n = 220,000). Q07820;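 active = compounds that cut the protein-peptide binding signal by more than 50% relative to plate controls in a single-dose test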;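 also: His-tagged Mcl-1 with rhodamine Noxa BH3 peptide and terbium anti-His antibody; 0% = Mcl-1 plus Noxa peptide wells and 100% = peptide-only wells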
MCL1-BIM inh = MCL1-BIM-BH3 interaction inhibition (human) | Q07820 | GST-MCL1 / FITC-Bim-BH3 fluorescence polarization | inhibition, % at 10.9 µM | actives 0.68% (n = 320,000) | AID 2057;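 active = inhibition above the mean inhibition of all tested compounds plus 3 SD, set per campaign, cut at about 40% in these data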;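 also: 0% = DMSO wells and 100% = unlabeled Bim-BH3 peptide control; higher means more loss of mP so more displacement of Bim peptide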
TNF death inh = blocks TNF-alpha induced death of Jurkat FADD-/- cells. Jurkat FADD-/- TNF necroptosis rescue, ATP luminescence, 24 h; 0 = TNF only, 100 = no-TNF cells. activation (protection from cell death), % at 10 µM. actives 0.068% (n = 220,000). AID 463075;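 active = activation, meaning protection from cell death, of at least 50% relative to plate controls; inactive = activation below 50%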;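 also: necroptosis triggered by 40 ng/mL TNF-alpha added together with compound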
Mcl-1 Bim block = disrupts Bim peptide binding to human Mcl-1; Q07820; Bead-based flow cytometry, Bim peptide-Mcl-1 binding; inhibition, % at 10 µM; actives 0.1% (n = 190,000); AID 1009; in the data active = inhibition above about 40%;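 also: 0% = no compound tracer wells and 100% = peptide blocker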
BCLXL inh confirm = Bcl-xL (human) inhibition, MCL1 counter-screen confirmation | shares compounds with MCL1-BIM inh | GST-Bcl-xL / FITC-Bim BH3 peptide FP binding | inhibition, % at 10.9 µM | actives 54% (n = 1,700);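 active = inhibition above a cutoff equal to the mean inhibition of all tested compounds plus 3 SD, cut at about 30% in these data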;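 also: 0% = DMSO wells and 100% = unlabeled Bim BH3 control peptide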
Target sequence (Q07817 whole entry, looked up): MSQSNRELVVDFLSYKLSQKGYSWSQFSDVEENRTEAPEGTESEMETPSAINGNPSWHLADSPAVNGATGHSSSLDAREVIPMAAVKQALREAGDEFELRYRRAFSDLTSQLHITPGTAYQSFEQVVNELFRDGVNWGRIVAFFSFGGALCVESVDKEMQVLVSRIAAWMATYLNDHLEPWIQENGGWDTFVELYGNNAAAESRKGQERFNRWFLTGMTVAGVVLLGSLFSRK
MCL1 BIM confirm = MCL1-BIM-BH3 interaction inhibition, confirmation | shares compounds with MCL1-BIM inh | GST-MCL1 / FITC-Bim-BH3 fluorescence polarization | inhibition, % at 10.9 µM | actives 61% (n = 1,700);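 active = inhibition above the average of all tested compounds plus 3 SD, cut at about 40% in these data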;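 also: 0% = DMSO wells and 100% = unlabeled Bim-BH3 control peptide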
Starred values were filed as active, the others as inactive; / = no result shown; + = active, no number.

SMILES	Mcl1-Bid inh	L929 necroptosis	Mcl1 Noxa PPI	MCL1-BIM inh	TNF death inh	Mcl-1 Bim block	BCLXL inh confirm	MCL1 BIM confirm
COc1cc(OC)cc(C(=O)NCC2CCCN(Cc3cccc(C(C)=O)c3)C2)c1 (stereo not given)	/	/	/	1	/	/	/	/
CCNc1c2c3c(cccc3n(C)c1=O)C(=O)c1ccccc1-2	-13	48	-134	+	0	9	+	+
CC(C)CCOCC1CC2(CC(C)(c3csc(N)n3)OC2=O)C(=O)O1 (stereo not given)	-21	0	-66	168*	0	-7	3	-4
ClCc1nc2ccccc2n1Cc1ccccc1	/	/	/	160*	/	/	54*	79*
Cc1cc(N2CCN(C)CC2)nc2ccc(NC(=S)N3CCCCC3)cc12	-93	6	24	/	-1	-1	/	/
CCC(C)[C@H](NC(=O)C1CC(=O)N(c2ccc3c(c2)OCO3)C1)C(=O)NC1CCCCC1 (stereo not given in full)	/	/	/	60*	/	/	60*	78*
COCCCNC(=O)c1c(N)n(/N=C/c2ccccn2)c2nc3ccccc3nc12	/	0	/	/	-8	4	/	/
COc1ccc(OC)c(NC(=O)NNC(=O)COc2ccc([N+](=O)[O-])cc2)c1	/	/	/	6	/	/	/	/
COc1ccc(C(C#N)N2CCC(c3ccccc3)=N2)cc1 (stereo not given)	/	/	/	-3	/	/	/	/
COc1ccc([C@H]2CC(=O)C=C(/C=C/c3ccc(C(F)(F)F)cc3)C2)cc1	/	/	/	-6	/	/	/	/
Cn1nc([N+](=O)[O-])c(C(C#N)c2ccccn2)c(Cl)c1=O (stereo not given)	-26	1	5	60*	9	-1	23	15
O=C(Nc1ccccc1N1CCCC1)c1cccc(S(=O)(=O)N2CCOCC2)c1	/	/	/	3	/	/	/	/
O=C(O)CN1C(=O)/C(=C\c2cc(Br)ccc2OCc2ccccc2F)SC1=S	/	/	/	46*	/	/	20	25
NC(N)=NCCCC(NC(=O)c1ccccc1)C(=O)Nc1ccc2ccccc2c1 (stereo not given)	/	/	/	2	/	/	/	/
CCC1OC23CCCCC2C(C#N)(C(=N)O3)C1(C#N)C#N (stereo not given)	-33	0	29	78*	-2	2	4	7
COc1ccc(NCc2ccc([N+](=O)[O-])s2)cc1	11	-1	31	-13	-18	-4	/	/
CCCCNC(=S)Nc1ccc(OC)nc1	-41	1	4	58*	1	-2	43*	52*
COc1cc(/C=C(\NC(=O)c2ccccc2)C(=O)NC(C(=O)O)c2ccccc2)cc(OC)c1OC (stereo not given)	/	/	/	-1	/	/	/	/
CCOC(=O)c1cc(-c2ccc(F)cc2)n(CC(=O)N2CCCC2)c1C	-45	0	13	0	0	1	/	/
Cc1c2ccccc2nc2c(F)c(NCCO)c(F)c(F)c12	-55	1	-34	+	-2	-1	+	+
N#CC1=C(N)Oc2cc(O)c(Cl)cc2C1c1ccccc1F (stereo not given)	/	/	/	57*	/	/	91*	118*
CC(=C\c1ccco1)/C=C1/SC(=S)N(CC(=O)O)C1=O	-47	0	28	6	1	/	/	/
COc1ccc(-c2cc3c(=O)n(CC(=O)N4CCCC4)ncn3n2)cc1	/	/	/	3	/	/	/	/
O=c1[nH]c(-[n+]2ccc3ccccc3c2)c(/C=N/N=C(\[O-])c2ccccc2)s1	/	/	/	99*	/	/	22	34
CCCn1ncc(CN2CCC(n3nccc3NC(=O)c3ccccc3Cl)CC2)c1C	/	/	/	-1	/	/	/	/
O=C(C1=C(O)C(=O)N(c2nc3ccc(Cl)cc3s2)C1c1ccco1)c1ccco1 (stereo not given)	/	/	/	57*	/	/	26	48*
COc1cccc(CNC(=O)CN2C(=O)COc3ccc(S(=O)(=O)N4CCC(C)CC4)cc32)c1	/	/	/	2	/	/	/	/
Fc1ccc(C2=CC(c3ccc(Br)o3)n3ncnc3N2)cc1 (stereo not given)	17	/	23	+	2	-4	125*	156*
CCc1ccc(N(CC(=O)N2CCOCC2)S(C)(=O)=O)cc1	/	/	/	-4	/	/	/	/
